Columns and labels:
Settings in all cases: concentration: 1 μM, replicates: in singlicate; n = 1
[1] = test system: T1, NDR1
T1 construct: gene STK38

[2] = test system: NDR2
[3] = test system: NEK10
[4] = test system: NEK11
[5] = test system: NEK1
[6] = test system: NEK2
[7] = test system: NEK3
[8] = test system: NEK4
[9] = test system: NEK5
[10] = test system: NEK6
[11] = test system: NEK7
[12] = test system: NEK9
[13] = test system: T2, NIK
T2 construct: gene MAP3K14

[14] = test system: T3, NIM1
T3 construct: gene MGC42105

[15] = test system: NLK
[16] = test system: T4, OSR1
T4 construct: gene OXSR1

[17] = test system: PAK1
[18] = test system: PAK2
[19] = test system: PAK3
[20] = test system: PAK4
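Note: KINOMEscan kinase panel screen.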

Compound	%Inh [1] [%]	%Inh [2] [%]	%Inh [3] [%]	%Inh [4] [%]	%Inh [5] [%]	%Inh [6] [%]	%Inh [7] [%]	%Inh [8] [%]	%Inh [9] [%]	%Inh [10] [%]	%Inh [11] [%]	%Inh [12] [%]	%Inh [13] [%]	%Inh [14] [%]	%Inh [15] [%]	%Inh [16] [%]	%Inh [17] [%]	%Inh [18] [%]	%Inh [19] [%]	%Inh [20] [%]
C[C@@H]1CCCCN1c1cc(-c2ccc3c(N)n[nH]c3c2)nc(N)n1 [GSK2258759]	24	12	0	0	0	3	10	0	8	0	0	0	7	0	23	0	6	0	0	0
COC(=O)c1c(-c2ccccc2)c2cc(OC)ccc2c(=O)n1Cc1ccccc1	0	3	0	0	7	9	16	11	0	0	0	7	0	0	0	0	31	27	44	9
O=C(O)COc1ncnc2cc(-c3ccc4[nH]ncc4c3)sc12	24	0	48	1	0	0	87	10	25	22	5	0	0	26	0	34	5	3	3	0
CCn1c(-c2ccccn2)nc2cnccc21 [SB-736398]	6	0	26	39	100	0	12	10	0	0	0	0	24	34	0	0	22	24	31	0
COc1cccc(NC(=O)NC2CCN(c3ccnc(Nc4ccc(F)cc4)n3)C2)c1 (centres unmarked) [GSK1379721]	9	27	0	2	0	1	6	0	29	0	16	35	2	14	0	4	0	0	0	0
Cc1cccc(-c2nc(C)cc(Nc3ccncc3)n2)n1 [GSK257997]	7	0	27	0	0	0	0	0	20	0	0	46	10	6	30	10	44	41	32	23
Cc1ccc(-c2cc(-c3c[nH]nc3-c3ccccn3)ccn2)cc1 [GW684088]	20	47	0	30	0	0	8	0	11	0	0	0	47	17	22	5	14	18	0	19

Source: article PMC5540273 (PLoS ONE, 2017)
